# Assay results as given in paper PMC11006913.
# What was measured:
# Assay in all cases: PBM; 200 nM protein, PBS
# Settings in all cases: dsDNA, one strand shown
# [1] = target: HOXA7 (Homo sapiens, UniProt P31268 116-202)
# [2] = target: HOXA7 (Homo sapiens, UniProt P31268 116-202, W177C)
# [3] = target: HOXC9 (Homo sapiens, UniProt P31274 178-260, K195R)
# [4] = target: HOXC9 (Homo sapiens, UniProt P31274 178-260)
# [5] = target: HOXC9 (Homo sapiens, UniProt P31274 178-260, R193K)
# [6] = target: HOXC9 (Homo sapiens, UniProt P31274 178-260, R222W)
# [7] = target: PRRX1 (Homo sapiens, UniProt P54821 80-166, F113S)
# [8] = target: HOXA2 (Homo sapiens, UniProt O43364 129-215, R185T)
# [9] = target: HOXA2 (Homo sapiens, UniProt O43364 129-215, R185K)
# [10] = target: HOXA2 (Homo sapiens, UniProt O43364 129-215, Y150S)
# [11] = target: PRRX1 (Homo sapiens, UniProt P54821 80-166)
# [12] = target: HOXA2 (Homo sapiens, UniProt O43364 129-215)
# [13] = target: HOXC10 (Homo sapiens, UniProt Q9NYD6 254-340)
# [14] = target: HOXB6 (Homo sapiens, UniProt P17509 132-218, K202E)
# [15] = target: ALX3 (Homo sapiens, UniProt O95076 139-225, N203Q)
# [16] = target: ALX3 (Homo sapiens, UniProt O95076 139-225)
# [17] = target: ALX3 (Homo sapiens, UniProt O95076 139-225, L168Q)
# [18] = target: ALX3 (Homo sapiens, UniProt O95076 139-225, L168V)
# [19] = target: ALX3 (Homo sapiens, UniProt O95076 139-225, N203S)
# [20] = target: HOXB6 (Homo sapiens, UniProt P17509 132-218)
# Chain of HOXB6 (Homo sapiens, UniProt P17509 132-218) (P17509 132-218): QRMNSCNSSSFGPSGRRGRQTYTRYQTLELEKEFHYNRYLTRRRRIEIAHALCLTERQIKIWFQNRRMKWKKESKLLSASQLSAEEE
# Chain of HOXC9 (Homo sapiens, UniProt P31274 178-260, K195R) (P31274 178-260 K195R): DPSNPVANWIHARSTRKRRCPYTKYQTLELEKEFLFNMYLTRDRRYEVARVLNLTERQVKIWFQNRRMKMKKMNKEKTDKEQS
# Chain of PRRX1 (Homo sapiens, UniProt P54821 80-166) (P54821 80-166): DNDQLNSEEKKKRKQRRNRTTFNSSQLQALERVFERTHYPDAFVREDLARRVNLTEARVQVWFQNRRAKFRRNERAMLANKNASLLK
# Chain of PRRX1 (Homo sapiens, UniProt P54821 80-166, F113S) (P54821 80-166 F113S): as the sequence (P54821 80-166) above, with F34S counted along it
# Chain of HOXC9 (Homo sapiens, UniProt P31274 178-260, R193K) (P31274 178-260 R193K): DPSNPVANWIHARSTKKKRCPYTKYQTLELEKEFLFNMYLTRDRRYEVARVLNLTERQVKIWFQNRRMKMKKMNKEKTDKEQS
# Chain of HOXC10 (Q9NYD6 254-340): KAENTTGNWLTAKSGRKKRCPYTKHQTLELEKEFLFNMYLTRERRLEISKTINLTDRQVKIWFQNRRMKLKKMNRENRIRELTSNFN
# Chain of HOXC9 (Homo sapiens, UniProt P31274 178-260) (P31274 178-260): as the sequence (P31274 178-260 R193K) above, with K16R counted along it
# Chain of HOXC9 (Homo sapiens, UniProt P31274 178-260, R222W) (P31274 178-260 R222W): as the sequence (P31274 178-260 R193K) above, with K16R, R45W counted along it
# Chain of ALX3 (Homo sapiens, UniProt O95076 139-225, L168Q) (O95076 139-225 L168Q): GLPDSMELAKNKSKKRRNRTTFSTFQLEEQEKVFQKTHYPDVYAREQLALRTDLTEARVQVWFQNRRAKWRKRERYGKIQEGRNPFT
# Chain of ALX3 (Homo sapiens, UniProt O95076 139-225) (O95076 139-225): as the sequence (O95076 139-225 L168Q) above, with Q30L counted along it
# Chain of HOXA7 (Homo sapiens, UniProt P31268 116-202) (P31268 116-202): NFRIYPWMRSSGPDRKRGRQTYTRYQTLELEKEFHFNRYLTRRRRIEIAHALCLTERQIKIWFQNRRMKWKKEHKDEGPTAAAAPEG
# Chain of ALX3 (Homo sapiens, UniProt O95076 139-225, L168V) (O95076 139-225 L168V): as the sequence (O95076 139-225 L168Q) above, with Q30V counted along it
# Chain of ALX3 (Homo sapiens, UniProt O95076 139-225, N203Q) (O95076 139-225 N203Q): as the sequence (O95076 139-225 L168Q) above, with Q30L, N65Q counted along it
# Chain of HOXA7 (Homo sapiens, UniProt P31268 116-202, W177C) (P31268 116-202 W177C): as the sequence (P31268 116-202) above, with W62C counted along it
# Chain of HOXB6 (Homo sapiens, UniProt P17509 132-218, K202E) (P17509 132-218 K202E): as the sequence (P17509 132-218) above, with K71E counted along it
# Chain of ALX3 (Homo sapiens, UniProt O95076 139-225, N203S) (O95076 139-225 N203S): as the sequence (O95076 139-225 L168Q) above, with Q30L, N65S counted along it
# Chain of HOXA2 (Homo sapiens, UniProt O43364 129-215, R185T) (O43364 129-215 R185T): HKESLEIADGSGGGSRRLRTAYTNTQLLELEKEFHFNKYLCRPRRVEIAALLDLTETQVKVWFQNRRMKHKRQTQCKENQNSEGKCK
# Chain of HOXA2 (Homo sapiens, UniProt O43364 129-215, R185K) (O43364 129-215 R185K): as the sequence (O43364 129-215 R185T) above, with T57K counted along it
# Chain of HOXA2 (Homo sapiens, UniProt O43364 129-215, Y150S) (O43364 129-215 Y150S): as the sequence (O43364 129-215 R185T) above, with Y22S, T57R counted along it
# Chain of HOXA2 (Homo sapiens, UniProt O43364 129-215) (O43364 129-215): as the sequence (O43364 129-215 R185T) above, with T57R counted along it
sequence,measurement,setting,value
AATACGAT,binding signal,[1],"9.45 upbm affinity estimate (log intensity, higher = more binding, comparable within an allelic series)"
same,binding signal,[2],"8.84 upbm affinity estimate (log intensity, higher = more binding, comparable within an allelic series)"
CCCGAGGG,binding signal,[3],"9.47 upbm affinity estimate (log intensity, higher = more binding, comparable within an allelic series)"
same,binding signal,[4],"9.55 upbm affinity estimate (log intensity, higher = more binding, comparable within an allelic series)"
same,binding signal,[5],"9.54 upbm affinity estimate (log intensity, higher = more binding, comparable within an allelic series)"
same,binding signal,[6],"9.61 upbm affinity estimate (log intensity, higher = more binding, comparable within an allelic series)"
CAGGAAGG,binding signal,[7],"9.25 upbm affinity estimate (log intensity, higher = more binding, comparable within an allelic series)"
same,binding signal,[8],"6.96 upbm affinity estimate (log intensity, higher = more binding, comparable within an allelic series)"
same,binding signal,[9],"10.3 upbm affinity estimate (log intensity, higher = more binding, comparable within an allelic series)"
same,binding signal,[10],"10.4 upbm affinity estimate (log intensity, higher = more binding, comparable within an allelic series)"
same,binding signal,[11],"8.96 upbm affinity estimate (log intensity, higher = more binding, comparable within an allelic series)"
same,binding signal,[12],"7.14 upbm affinity estimate (log intensity, higher = more binding, comparable within an allelic series)"
CGCGCGCG,binding signal,[13],"10.1 upbm affinity estimate (log intensity, higher = more binding, comparable within an allelic series)"
GACCCTCC,binding signal,[3],"9.64 upbm affinity estimate (log intensity, higher = more binding, comparable within an allelic series)"
same,binding signal,[4],"9.69 upbm affinity estimate (log intensity, higher = more binding, comparable within an allelic series)"
same,binding signal,[5],"9.67 upbm affinity estimate (log intensity, higher = more binding, comparable within an allelic series)"
same,binding signal,[6],"9.65 upbm affinity estimate (log intensity, higher = more binding, comparable within an allelic series)"
GGGGGAAC,binding signal,[7],"9.45 upbm affinity estimate (log intensity, higher = more binding, comparable within an allelic series)"
same,binding signal,[11],"9.62 upbm affinity estimate (log intensity, higher = more binding, comparable within an allelic series)"
AGCCCGAG,binding signal,[3],"9.64 upbm affinity estimate (log intensity, higher = more binding, comparable within an allelic series)"
same,binding signal,[4],"9.62 upbm affinity estimate (log intensity, higher = more binding, comparable within an allelic series)"
same,binding signal,[5],"9.59 upbm affinity estimate (log intensity, higher = more binding, comparable within an allelic series)"
same,binding signal,[6],"9.78 upbm affinity estimate (log intensity, higher = more binding, comparable within an allelic series)"
GCCAAGCC,binding signal,[13],"10.1 upbm affinity estimate (log intensity, higher = more binding, comparable within an allelic series)"
GAGGTTGC,binding signal,[13],"9.94 upbm affinity estimate (log intensity, higher = more binding, comparable within an allelic series)"
same,binding signal,[7],"9.19 upbm affinity estimate (log intensity, higher = more binding, comparable within an allelic series)"
same,binding signal,[11],"8.94 upbm affinity estimate (log intensity, higher = more binding, comparable within an allelic series)"
CAGCCTCC,binding signal,[14],"8.86 upbm affinity estimate (log intensity, higher = more binding, comparable within an allelic series)"
same,binding signal,[15],"7.63 upbm affinity estimate (log intensity, higher = more binding, comparable within an allelic series)"
same,binding signal,[16],"7.74 upbm affinity estimate (log intensity, higher = more binding, comparable within an allelic series)"
same,binding signal,[17],"7.64 upbm affinity estimate (log intensity, higher = more binding, comparable within an allelic series)"
same,binding signal,[18],"7.62 upbm affinity estimate (log intensity, higher = more binding, comparable within an allelic series)"
same,binding signal,[19],"7.61 upbm affinity estimate (log intensity, higher = more binding, comparable within an allelic series)"
same,binding signal,[20],"8.88 upbm affinity estimate (log intensity, higher = more binding, comparable within an allelic series)"
GCCGGCCC,binding signal,[14],"8.94 upbm affinity estimate (log intensity, higher = more binding, comparable within an allelic series)"
same,binding signal,[20],"8.94 upbm affinity estimate (log intensity, higher = more binding, comparable within an allelic series)"
CCCCCTTC,binding signal,[1],"7.86 upbm affinity estimate (log intensity, higher = more binding, comparable within an allelic series)"
same,binding signal,[13],"9.64 upbm affinity estimate (log intensity, higher = more binding, comparable within an allelic series)"
same,binding signal,[15],"7.42 upbm affinity estimate (log intensity, higher = more binding, comparable within an allelic series)"
same,binding signal,[16],"7.43 upbm affinity estimate (log intensity, higher = more binding, comparable within an allelic series)"
same,binding signal,[17],"7.31 upbm affinity estimate (log intensity, higher = more binding, comparable within an allelic series)"
same,binding signal,[18],"7.27 upbm affinity estimate (log intensity, higher = more binding, comparable within an allelic series)"
same,binding signal,[2],"8.09 upbm affinity estimate (log intensity, higher = more binding, comparable within an allelic series)"
same,binding signal,[19],"7.33 upbm affinity estimate (log intensity, higher = more binding, comparable within an allelic series)"
